This passage reports z-score and viability results from PubChem BioAssay.

Molecules are shown by their SMILES. Activity calls are given as the source filed them.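 How the source made its calls, unless noted: active means normalized viability below 100% at a tested concentration; inactive means the rest.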

The viability is a read-out of living cells in per cent, often relative to untreated cells.

Experiment [1] can be described thus: survival rescue of mitochondrial mutant cells in low glucose, primary screen, MELAS cybrids, Rieske KO mouse fibroblasts, CellTiter-Glo (AID 1508586;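 active means mean z-score across replicates of 1.96 or higher in either the MELAS or the Rieske mutant cell line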;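 further: z relative to plate mean and SD of compound and empty wells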).
Experiment [2] can be described thus: viability rescue of complex I mutant cybrids, primary screen, cell-based, galactose medium, ATP luminescence (AID 1645843;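 active means z-score of at least 1.8 in each of two replicates, scored against plate mean and spread of sample wells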;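 further: positive z means more ATP and so rescue of galactose-driven cybrid death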). The conditions noted are these: complex I mutant cybrid cells, 72 h, stronger effect = higher value.
Experiment [3] in a line: ovarian cancer cell viability with rucaparib, profiling panel, oncology-focused library, rucaparib conditional (AID 1508598). The conditions noted are these: patient-derived ovarian cancer cells, CellTiter-Glo viability, 144 h, stronger effect = lower value. On the technique in general: Cellular ATP, detected with luciferase, serves as a proxy for viable cell number.
Where [4] appears, read: at 0.000305 µM, OCI-C5x cells, with rucaparib 10 µM, 100% = cells with rucaparib alone.
[5] abbreviates: at 0.000305 µM, OCI-C5x cells, without rucaparib.
Setting [6] is: at 0.000305 µM, OCI-P5x cells, with rucaparib 20 µM, 100% = cells with rucaparib alone.
[7] abbreviates: at 0.000305 µM, OCI-P5x cells, without rucaparib.
Setting [8] is: at 0.00122 µM, OCI-C5x cells, with rucaparib 10 µM, 100% = cells with rucaparib alone.
The mark [9] stands for this setting: at 0.00122 µM, OCI-C5x cells, without rucaparib.
[10] abbreviates: at 0.00122 µM, OCI-P5x cells, with rucaparib 20 µM, 100% = cells with rucaparib alone.
Setting [11] is: at 0.00122 µM, OCI-P5x cells, without rucaparib.
[12] abbreviates: at 0.00488 µM, OCI-C5x cells, with rucaparib 10 µM, 100% = cells with rucaparib alone.
The mark [13] stands for this setting: at 0.00488 µM, OCI-C5x cells, without rucaparib.
The mark [14] stands for this setting: at 0.00488 µM, OCI-P5x cells, with rucaparib 20 µM, 100% = cells with rucaparib alone.
The mark [15] stands for this setting: at 0.00488 µM, OCI-P5x cells, without rucaparib.
[16] abbreviates: at 0.0195 µM, OCI-C5x cells, with rucaparib 10 µM, 100% = cells with rucaparib alone.
The mark [17] stands for this setting: at 0.0195 µM, OCI-C5x cells, without rucaparib.
The mark [18] stands for this setting: at 0.0195 µM, OCI-P5x cells, with rucaparib 20 µM, 100% = cells with rucaparib alone.
Where [19] appears, read: at 0.0195 µM, OCI-P5x cells, without rucaparib.
[20] abbreviates: at 0.0781 µM, OCI-C5x cells, with rucaparib 10 µM, 100% = cells with rucaparib alone.
Setting [21] is: at 0.0781 µM, OCI-C5x cells, without rucaparib.
Setting [22] is: at 0.0781 µM, OCI-P5x cells, with rucaparib 20 µM, 100% = cells with rucaparib alone.
The mark [23] stands for this setting: at 0.0781 µM, OCI-P5x cells, without rucaparib.
The mark [24] stands for this setting: at 0.313 µM, OCI-C5x cells, with rucaparib 10 µM, 100% = cells with rucaparib alone.
Setting [25] is: at 0.313 µM, OCI-C5x cells, without rucaparib.
[26] abbreviates: at 0.313 µM, OCI-P5x cells, with rucaparib 20 µM, 100% = cells with rucaparib alone.
The mark [27] stands for this setting: at 0.313 µM, OCI-P5x cells, without rucaparib.
Setting [28] is: at 1.25 µM, OCI-C5x cells, with rucaparib 10 µM, 100% = cells with rucaparib alone.
The mark [29] stands for this setting: at 1.25 µM, OCI-C5x cells, without rucaparib.
Setting [30] is: at 1.25 µM, OCI-P5x cells, with rucaparib 20 µM, 100% = cells with rucaparib alone.
[31] abbreviates: at 1.25 µM, OCI-P5x cells, without rucaparib.
Where [32] appears, read: at 5 µM, OCI-C5x cells, with rucaparib 10 µM, 100% = cells with rucaparib alone.
Where [33] appears, read: at 5 µM, OCI-C5x cells, without rucaparib.
Where [34] appears, read: at 5 µM, OCI-P5x cells, with rucaparib 20 µM, 100% = cells with rucaparib alone.
[35] abbreviates: at 5 µM, OCI-P5x cells, without rucaparib.

As for `CCc1ccc(CNc2cnc3c(c2)c(NC(=O)c2cccnc2)c(C(=O)OC)n3CC(C)C)o1`, the z-score in experiment [1] (MELAS cybrid survival, CellTiter-Glo 48 h, stronger effect = higher value) was 3.75 (active); in experiment [1] (Rieske KO mouse fibroblast survival, CellTiter-Glo 72 h) it was 4.55; in experiment [2], -1.67 (inactive).
Regarding `Cc1cc2c(C(=O)NC[C@H](C)c3ccccc3)c(O)c(O)cc2c(O)c1-c1c(C)cc2c(C(=O)NC[C@H](C)c3ccccc3)c(O)c(O)cc2c1O`, the viability in experiment [3] (setting [4]) was 120% (inactive); in experiment [3] (setting [5]), 108% (inactive); in experiment [3] (setting [6]), 99.3% (active); in experiment [3] (setting [7]) it was 89.3% (active); in experiment [3] (setting [8]), 132% (inactive); in experiment [3] (setting [9]) it was 116% (inactive). The viability in experiment [3] (setting [10]) was 98.5% (active); in experiment [3] (setting [11]), 89.2% (active); in experiment [3] (setting [12]), 128% (inactive); in experiment [3] (setting [13]), 110% (inactive); in experiment [3] (setting [14]), 97.9% (active); in experiment [3] (setting [15]), 91.4% (active). Moreover, the viability in experiment [3] (setting [16]) is 124% (inactive); in experiment [3] (setting [17]), 116% (inactive); in experiment [3] (setting [18]), 102% (inactive); in experiment [3] (setting [19]) it was 91.3% (active); in experiment [3] (setting [20]) it was 122% (inactive); in experiment [3] (setting [21]) it was 110% (inactive). For the same molecule, the viability in experiment [3] (setting [22]) was 105% (inactive); in experiment [3] (setting [23]), 95.4% (active); in experiment [3] (setting [24]), 119% (inactive); in experiment [3] (setting [25]), 106% (inactive); in experiment [3] (setting [26]) it was 96.3% (active); in experiment [3] (setting [27]) it was 93.3% (active). In addition, the viability is 123% (inactive) in experiment [3] (setting [28]); 106% (inactive) in experiment [3] (setting [29]); 99.6% (active) in experiment [3] (setting [30]); 91.3% (active) in experiment [3] (setting [31]); 15.2% (active) in experiment [3] (setting [32]); 17.1% (active) in experiment [3] (setting [33]). In addition, the viability in experiment [3] (setting [34]) was 2.71% (active); in experiment [3] (setting [35]) it was 9.17% (active).
Regarding `CC(=O)O[C@]12CO[C@@H]1C[C@H](O)[C@]1(C)C(=O)[C@H](O)C3=C(C)[C@H](OC(=O)[C@H](O)[C@@H](NC(=O)OC(C)(C)C)c4ccccc4)C[C@](O)([C@H](OC(=O)c4ccccc4)C21)C3(C)C` (some centres not stated), the viability is 118% (inactive) in experiment [3] (setting [4]); 115% (inactive) in experiment [3] (setting [5]); 120% (inactive) in experiment [3] (setting [6]); 106% (inactive) in experiment [3] (setting [7]); 86.4% (active) in experiment [3] (setting [8]); 76% (active) in experiment [3] (setting [9]). For the same molecule, the viability in experiment [3] (setting [10]) is 93% (active); in experiment [3] (setting [11]) it was 33.3% (active); in experiment [3] (setting [12]) it was 37.6% (active); in experiment [3] (setting [13]), 32.6% (active); in experiment [3] (setting [14]) it was 70.1% (active); in experiment [3] (setting [15]), 19.5% (active). Further, the viability in experiment [3] (setting [16]) is 41.9% (active); in experiment [3] (setting [17]) it was 35.3% (active); in experiment [3] (setting [18]), 56.6% (active); in experiment [3] (setting [19]), 16.8% (active); in experiment [3] (setting [20]) it was 38.2% (active); in experiment [3] (setting [21]) it was 33.7% (active). The viability in experiment [3] (setting [22]) is 61.2% (active); in experiment [3] (setting [23]) it was 19.8% (active); in experiment [3] (setting [24]), 41.5% (active); in experiment [3] (setting [25]) it was 37.8% (active); in experiment [3] (setting [26]), 55.6% (active); in experiment [3] (setting [27]) it was 18.6% (active). Moreover, the viability in experiment [3] (setting [28]) was 47.4% (active); in experiment [3] (setting [29]), 41.3% (active); in experiment [3] (setting [30]), 55.9% (active); in experiment [3] (setting [31]), 20.7% (active); in experiment [3] (setting [32]) it was 37.7% (active); in experiment [3] (setting [33]), 56.7% (active). In addition, the viability in experiment [3] (setting [34]) was 34.2% (active); in experiment [3] (setting [35]), 16.1% (active).
